The source of these data is ChEMBL document CHEMBL1961873, “Compounds: GSK PKIS; Assays: Nanosyn kinase panel” (2012).

For assay [1], the target named is Protein kinase C gamma type (Homo sapiens) (UniProt P05129). As to conditions: at 1 µM.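 Also: each value is an averaged percent inhibition of the enzyme.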
For assay [2], the target named is T1, Protein kinase C iota type (Homo sapiens) (UniProt P41743).
T1 sequence (whole entry): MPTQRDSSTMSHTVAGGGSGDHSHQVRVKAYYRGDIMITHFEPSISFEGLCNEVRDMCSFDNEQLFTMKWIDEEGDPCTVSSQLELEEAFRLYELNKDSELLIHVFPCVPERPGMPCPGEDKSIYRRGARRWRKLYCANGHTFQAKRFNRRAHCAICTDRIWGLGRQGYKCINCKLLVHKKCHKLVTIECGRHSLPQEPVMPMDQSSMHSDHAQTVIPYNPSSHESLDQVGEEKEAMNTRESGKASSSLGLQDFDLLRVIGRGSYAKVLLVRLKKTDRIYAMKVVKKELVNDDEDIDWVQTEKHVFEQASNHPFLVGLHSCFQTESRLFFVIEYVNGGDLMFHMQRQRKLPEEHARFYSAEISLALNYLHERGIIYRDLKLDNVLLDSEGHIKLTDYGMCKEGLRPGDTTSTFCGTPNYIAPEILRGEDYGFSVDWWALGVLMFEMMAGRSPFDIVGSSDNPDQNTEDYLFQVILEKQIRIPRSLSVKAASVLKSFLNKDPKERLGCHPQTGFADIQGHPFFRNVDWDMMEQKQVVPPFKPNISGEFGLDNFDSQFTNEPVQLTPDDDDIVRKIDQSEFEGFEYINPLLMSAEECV
To be noted: at 0.1 µM.

Assay [3] has as its target T1, Protein kinase C iota type (Homo sapiens). To be noted: at 1 µM.
The target of assay [4] is Protein kinase C theta type (Homo sapiens) (UniProt Q04759). To be noted: at 0.1 µM.
Sequence of Protein kinase C theta type (Homo sapiens) (Q04759 whole entry, looked up): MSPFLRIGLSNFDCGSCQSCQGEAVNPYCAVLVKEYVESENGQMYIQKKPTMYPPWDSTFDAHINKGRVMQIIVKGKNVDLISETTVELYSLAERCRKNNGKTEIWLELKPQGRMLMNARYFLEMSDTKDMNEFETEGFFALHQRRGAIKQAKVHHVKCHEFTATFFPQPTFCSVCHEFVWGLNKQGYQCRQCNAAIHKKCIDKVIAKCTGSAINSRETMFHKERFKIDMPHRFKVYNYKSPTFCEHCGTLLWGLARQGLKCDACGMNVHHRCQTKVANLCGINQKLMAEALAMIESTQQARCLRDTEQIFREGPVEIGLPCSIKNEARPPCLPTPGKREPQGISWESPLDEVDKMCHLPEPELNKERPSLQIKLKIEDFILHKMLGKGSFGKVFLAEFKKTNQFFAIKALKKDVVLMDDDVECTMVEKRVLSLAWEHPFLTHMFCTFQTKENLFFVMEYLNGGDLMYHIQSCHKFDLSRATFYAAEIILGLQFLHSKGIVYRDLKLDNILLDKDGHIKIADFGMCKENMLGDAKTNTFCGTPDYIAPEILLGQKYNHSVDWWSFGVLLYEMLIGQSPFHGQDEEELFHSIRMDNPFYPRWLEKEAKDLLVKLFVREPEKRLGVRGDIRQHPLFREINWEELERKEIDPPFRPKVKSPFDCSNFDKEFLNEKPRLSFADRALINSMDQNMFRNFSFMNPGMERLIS
The target is the same in assay [5]. To be noted: at 1 µM.
The target of assay [6] is Protein kinase C beta type (Homo sapiens) (UniProt P05771). As to conditions: at 0.1 µM.
Sequence of Protein kinase C beta type (Homo sapiens) (P05771 2-671 limits assumed): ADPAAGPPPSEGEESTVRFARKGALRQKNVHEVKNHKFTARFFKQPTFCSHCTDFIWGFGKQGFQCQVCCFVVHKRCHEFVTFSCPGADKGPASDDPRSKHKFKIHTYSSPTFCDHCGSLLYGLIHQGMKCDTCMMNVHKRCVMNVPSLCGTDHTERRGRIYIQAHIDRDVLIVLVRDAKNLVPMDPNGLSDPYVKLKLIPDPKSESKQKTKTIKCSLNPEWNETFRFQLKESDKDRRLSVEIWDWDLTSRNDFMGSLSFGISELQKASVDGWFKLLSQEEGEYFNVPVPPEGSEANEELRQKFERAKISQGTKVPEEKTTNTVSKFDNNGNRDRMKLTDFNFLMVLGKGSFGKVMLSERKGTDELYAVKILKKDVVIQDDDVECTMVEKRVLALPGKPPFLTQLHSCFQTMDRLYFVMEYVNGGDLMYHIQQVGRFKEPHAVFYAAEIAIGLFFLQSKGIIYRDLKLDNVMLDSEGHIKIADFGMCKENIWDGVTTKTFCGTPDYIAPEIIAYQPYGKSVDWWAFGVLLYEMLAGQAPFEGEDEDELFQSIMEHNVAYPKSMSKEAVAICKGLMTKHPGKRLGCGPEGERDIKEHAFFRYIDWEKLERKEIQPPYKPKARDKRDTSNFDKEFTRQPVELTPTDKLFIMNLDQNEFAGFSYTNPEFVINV
Assay [7] has the same target. To be noted: at 1 µM.
The target in assay [8] is T2, Serine/threonine-protein kinase D1 (Homo sapiens) (UniProt Q15139).
T2 sequence (whole entry): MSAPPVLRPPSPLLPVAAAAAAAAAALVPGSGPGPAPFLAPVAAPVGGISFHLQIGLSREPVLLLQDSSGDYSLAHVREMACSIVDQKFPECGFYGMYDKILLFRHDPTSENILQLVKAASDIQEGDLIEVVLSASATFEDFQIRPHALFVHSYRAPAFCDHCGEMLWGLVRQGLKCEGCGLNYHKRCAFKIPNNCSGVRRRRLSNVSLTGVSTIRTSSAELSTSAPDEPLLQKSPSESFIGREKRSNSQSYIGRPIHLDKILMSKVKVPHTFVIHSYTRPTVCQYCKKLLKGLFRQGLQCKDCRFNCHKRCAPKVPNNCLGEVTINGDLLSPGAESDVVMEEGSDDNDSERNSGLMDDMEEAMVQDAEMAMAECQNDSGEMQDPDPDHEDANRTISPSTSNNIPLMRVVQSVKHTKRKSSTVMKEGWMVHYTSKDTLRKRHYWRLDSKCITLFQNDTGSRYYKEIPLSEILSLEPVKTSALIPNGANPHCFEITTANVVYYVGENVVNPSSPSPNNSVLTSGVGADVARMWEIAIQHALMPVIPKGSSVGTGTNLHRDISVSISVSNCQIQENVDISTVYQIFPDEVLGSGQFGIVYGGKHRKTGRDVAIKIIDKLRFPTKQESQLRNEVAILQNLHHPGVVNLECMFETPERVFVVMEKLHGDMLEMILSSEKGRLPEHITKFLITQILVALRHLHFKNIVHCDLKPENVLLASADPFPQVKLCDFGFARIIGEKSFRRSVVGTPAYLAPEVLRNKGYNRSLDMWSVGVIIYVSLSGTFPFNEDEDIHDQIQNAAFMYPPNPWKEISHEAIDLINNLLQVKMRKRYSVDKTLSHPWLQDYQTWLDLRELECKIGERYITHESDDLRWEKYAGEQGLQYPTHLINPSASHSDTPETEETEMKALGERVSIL
To be noted: at 0.1 µM.

Assay [9] has as its target T2, Serine/threonine-protein kinase D1 (Homo sapiens). To be noted: at 1 µM.
Assay [10] concerns the target T3, Serine/threonine-protein kinase D2 (Homo sapiens) (UniProt Q9BZL6).
T3 sequence (whole entry): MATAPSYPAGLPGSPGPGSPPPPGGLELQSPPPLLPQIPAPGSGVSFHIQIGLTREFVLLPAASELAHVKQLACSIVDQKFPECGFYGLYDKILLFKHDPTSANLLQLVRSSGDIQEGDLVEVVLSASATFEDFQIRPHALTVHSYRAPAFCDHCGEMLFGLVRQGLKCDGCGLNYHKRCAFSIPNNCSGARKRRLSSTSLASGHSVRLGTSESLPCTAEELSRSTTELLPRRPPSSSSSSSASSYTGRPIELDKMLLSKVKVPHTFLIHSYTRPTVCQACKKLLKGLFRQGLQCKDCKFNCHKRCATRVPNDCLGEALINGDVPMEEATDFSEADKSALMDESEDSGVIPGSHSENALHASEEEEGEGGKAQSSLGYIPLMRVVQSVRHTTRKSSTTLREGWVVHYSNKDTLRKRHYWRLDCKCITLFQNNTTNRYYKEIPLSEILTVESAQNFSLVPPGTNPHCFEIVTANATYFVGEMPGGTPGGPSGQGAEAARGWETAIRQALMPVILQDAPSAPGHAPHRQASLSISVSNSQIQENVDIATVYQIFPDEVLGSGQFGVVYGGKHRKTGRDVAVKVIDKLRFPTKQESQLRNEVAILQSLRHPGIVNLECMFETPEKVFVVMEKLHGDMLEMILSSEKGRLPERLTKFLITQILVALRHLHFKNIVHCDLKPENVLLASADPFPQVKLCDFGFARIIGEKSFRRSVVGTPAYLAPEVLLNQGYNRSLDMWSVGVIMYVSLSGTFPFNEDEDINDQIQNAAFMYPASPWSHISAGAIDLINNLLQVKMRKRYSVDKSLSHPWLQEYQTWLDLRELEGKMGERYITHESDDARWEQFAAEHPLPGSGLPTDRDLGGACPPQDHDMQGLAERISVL
As to conditions: at 0.1 µM.

Assay [11] has as its target T3, Serine/threonine-protein kinase D2 (Homo sapiens). To be noted: at 1 µM.
In assay [12] the target is T4, Serine/threonine-protein kinase D3 (Homo sapiens) (UniProt O94806).
T4 sequence (whole entry): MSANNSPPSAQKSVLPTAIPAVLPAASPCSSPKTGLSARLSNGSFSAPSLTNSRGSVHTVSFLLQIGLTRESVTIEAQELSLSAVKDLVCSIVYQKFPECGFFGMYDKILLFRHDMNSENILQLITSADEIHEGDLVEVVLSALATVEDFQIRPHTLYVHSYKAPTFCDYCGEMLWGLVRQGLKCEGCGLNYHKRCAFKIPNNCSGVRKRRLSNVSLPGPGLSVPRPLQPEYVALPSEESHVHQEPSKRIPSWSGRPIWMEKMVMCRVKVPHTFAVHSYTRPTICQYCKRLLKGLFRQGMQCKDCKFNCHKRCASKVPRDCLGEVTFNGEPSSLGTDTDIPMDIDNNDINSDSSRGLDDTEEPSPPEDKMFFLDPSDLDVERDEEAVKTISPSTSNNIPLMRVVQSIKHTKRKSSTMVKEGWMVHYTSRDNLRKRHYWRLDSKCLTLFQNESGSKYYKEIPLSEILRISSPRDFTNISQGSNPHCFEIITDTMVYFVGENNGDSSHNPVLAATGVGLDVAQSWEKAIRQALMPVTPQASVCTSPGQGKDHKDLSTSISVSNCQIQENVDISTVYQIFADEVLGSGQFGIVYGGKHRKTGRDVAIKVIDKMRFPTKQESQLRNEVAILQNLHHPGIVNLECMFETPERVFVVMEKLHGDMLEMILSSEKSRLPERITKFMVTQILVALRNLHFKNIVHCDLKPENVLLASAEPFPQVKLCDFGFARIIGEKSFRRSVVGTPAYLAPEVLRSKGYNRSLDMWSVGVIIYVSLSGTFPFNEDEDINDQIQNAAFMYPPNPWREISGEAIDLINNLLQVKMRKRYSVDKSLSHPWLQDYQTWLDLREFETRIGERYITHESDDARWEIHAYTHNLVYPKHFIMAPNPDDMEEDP
To be noted: at 0.1 µM.

Assay [13] deals with T4, Serine/threonine-protein kinase D3 (Homo sapiens). To be noted: at 1 µM.
Assay [14] deals with T5, cGMP-dependent protein kinase 1 (Homo sapiens) (UniProt Q13976).
T5 sequence (whole entry): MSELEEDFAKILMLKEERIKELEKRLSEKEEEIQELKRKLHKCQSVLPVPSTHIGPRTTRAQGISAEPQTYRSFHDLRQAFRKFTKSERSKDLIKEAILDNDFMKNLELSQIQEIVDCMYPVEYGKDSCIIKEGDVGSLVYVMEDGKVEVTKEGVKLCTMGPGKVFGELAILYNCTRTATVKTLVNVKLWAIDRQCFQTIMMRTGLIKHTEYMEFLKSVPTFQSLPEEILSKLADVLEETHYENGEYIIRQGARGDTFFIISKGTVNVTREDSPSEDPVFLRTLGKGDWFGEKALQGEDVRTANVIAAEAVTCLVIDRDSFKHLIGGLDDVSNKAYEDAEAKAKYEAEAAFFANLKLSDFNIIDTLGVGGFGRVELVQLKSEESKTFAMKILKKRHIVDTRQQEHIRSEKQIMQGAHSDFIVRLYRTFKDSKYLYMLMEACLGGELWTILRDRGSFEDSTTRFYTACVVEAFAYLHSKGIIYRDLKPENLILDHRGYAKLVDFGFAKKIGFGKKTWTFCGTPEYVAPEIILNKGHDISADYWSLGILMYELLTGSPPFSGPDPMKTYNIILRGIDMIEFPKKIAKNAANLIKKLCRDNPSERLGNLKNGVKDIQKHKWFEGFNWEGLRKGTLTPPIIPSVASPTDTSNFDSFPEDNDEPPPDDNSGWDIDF
As to conditions: at 0.1 µM.

Assay [15] has as its target T5, cGMP-dependent protein kinase 1 (Homo sapiens). As to conditions: at 1 µM.
Assay [16] addresses T6, cGMP-dependent protein kinase 2 (Homo sapiens) (UniProt Q13237).
T6 sequence (whole entry): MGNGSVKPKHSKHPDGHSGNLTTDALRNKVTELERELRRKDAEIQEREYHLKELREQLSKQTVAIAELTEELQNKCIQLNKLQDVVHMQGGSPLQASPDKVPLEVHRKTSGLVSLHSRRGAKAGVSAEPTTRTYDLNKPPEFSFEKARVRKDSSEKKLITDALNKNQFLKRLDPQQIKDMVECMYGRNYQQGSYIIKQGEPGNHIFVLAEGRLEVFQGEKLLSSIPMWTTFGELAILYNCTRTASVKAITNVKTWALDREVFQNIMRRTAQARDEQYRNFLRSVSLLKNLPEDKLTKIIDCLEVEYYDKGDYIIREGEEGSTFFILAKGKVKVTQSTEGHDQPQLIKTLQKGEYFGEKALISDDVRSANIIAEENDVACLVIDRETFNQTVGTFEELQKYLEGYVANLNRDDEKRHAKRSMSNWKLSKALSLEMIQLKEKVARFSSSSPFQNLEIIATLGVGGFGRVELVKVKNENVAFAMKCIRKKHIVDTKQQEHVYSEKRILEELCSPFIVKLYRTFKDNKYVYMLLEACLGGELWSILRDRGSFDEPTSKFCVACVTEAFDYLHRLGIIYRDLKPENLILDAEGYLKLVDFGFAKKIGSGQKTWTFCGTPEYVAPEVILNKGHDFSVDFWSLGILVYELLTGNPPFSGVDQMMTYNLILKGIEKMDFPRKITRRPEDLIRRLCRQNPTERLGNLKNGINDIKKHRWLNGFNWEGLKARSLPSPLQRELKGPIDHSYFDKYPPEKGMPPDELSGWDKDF
To be noted: at 0.1 µM.

The target in assay [17] is T6, cGMP-dependent protein kinase 2 (Homo sapiens). As to conditions: at 1 µM.
The target of assay [18] is T7, cAMP-dependent protein kinase catalytic subunit PRKX (Homo sapiens) (UniProt P51817).
T7 sequence (whole entry): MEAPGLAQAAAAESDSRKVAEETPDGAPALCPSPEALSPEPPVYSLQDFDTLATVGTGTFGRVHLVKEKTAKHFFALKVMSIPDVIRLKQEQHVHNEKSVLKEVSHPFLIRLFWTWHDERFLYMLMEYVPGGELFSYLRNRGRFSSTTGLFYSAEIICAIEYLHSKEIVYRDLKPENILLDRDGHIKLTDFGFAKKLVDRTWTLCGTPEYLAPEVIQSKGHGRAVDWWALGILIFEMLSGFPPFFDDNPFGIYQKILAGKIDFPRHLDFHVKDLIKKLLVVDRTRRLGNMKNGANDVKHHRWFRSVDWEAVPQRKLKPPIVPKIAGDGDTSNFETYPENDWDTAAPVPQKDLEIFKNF
As to conditions: at 0.1 µM.

The target in assay [19] is T7, cAMP-dependent protein kinase catalytic subunit PRKX (Homo sapiens). As to conditions: at 1 µM.
The target of assay [20] is Rho-associated protein kinase 1 (Homo sapiens) (UniProt Q13464). As to conditions: at 0.1 µM.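 Also: values are mean percent inhibition of ROCK1.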
Sequence of Rho-associated protein kinase 1 (Homo sapiens) (Q13464 2-1354 limits assumed): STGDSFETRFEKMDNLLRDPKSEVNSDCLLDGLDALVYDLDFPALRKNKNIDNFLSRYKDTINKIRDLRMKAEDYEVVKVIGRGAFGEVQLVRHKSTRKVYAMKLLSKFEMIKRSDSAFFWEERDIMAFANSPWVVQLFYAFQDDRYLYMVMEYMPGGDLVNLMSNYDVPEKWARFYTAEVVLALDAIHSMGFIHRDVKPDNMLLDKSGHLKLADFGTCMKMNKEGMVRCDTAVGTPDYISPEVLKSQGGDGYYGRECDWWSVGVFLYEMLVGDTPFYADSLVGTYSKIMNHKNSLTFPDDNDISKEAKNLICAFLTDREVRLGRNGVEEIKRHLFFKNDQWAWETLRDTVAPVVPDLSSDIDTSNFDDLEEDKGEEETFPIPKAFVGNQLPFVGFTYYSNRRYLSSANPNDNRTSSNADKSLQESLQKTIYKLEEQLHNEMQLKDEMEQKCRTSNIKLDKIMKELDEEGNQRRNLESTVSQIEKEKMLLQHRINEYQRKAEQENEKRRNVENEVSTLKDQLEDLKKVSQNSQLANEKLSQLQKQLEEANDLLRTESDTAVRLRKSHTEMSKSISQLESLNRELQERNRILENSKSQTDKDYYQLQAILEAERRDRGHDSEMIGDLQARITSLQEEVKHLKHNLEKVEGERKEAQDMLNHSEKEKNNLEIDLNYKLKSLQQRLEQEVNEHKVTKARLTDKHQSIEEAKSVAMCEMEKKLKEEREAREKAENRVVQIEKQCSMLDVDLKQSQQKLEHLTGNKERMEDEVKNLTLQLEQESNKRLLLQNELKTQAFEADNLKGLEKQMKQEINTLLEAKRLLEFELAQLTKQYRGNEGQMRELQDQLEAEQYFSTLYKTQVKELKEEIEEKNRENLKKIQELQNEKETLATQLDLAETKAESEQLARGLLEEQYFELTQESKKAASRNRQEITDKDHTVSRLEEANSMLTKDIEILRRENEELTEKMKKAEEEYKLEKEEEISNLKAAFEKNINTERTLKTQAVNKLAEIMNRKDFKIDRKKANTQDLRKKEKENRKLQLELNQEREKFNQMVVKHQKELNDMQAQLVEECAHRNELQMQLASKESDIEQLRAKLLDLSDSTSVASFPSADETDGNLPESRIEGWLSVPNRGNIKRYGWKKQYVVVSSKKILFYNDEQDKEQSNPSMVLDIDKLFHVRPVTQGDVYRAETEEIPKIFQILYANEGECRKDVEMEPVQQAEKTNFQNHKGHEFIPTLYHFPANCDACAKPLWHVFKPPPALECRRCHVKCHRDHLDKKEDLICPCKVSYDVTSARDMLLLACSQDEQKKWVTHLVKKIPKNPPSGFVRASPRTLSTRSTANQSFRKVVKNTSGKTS

For `Cc1cc(O)cc(C)c1/C=C/c1cncc(C(=O)OC(C)(C)C)c1`, the inhibition in [1] turned out to be 2.62%; in [2] it was 2.97%; in assay [3], 0.22%; in [4] it was 1.48%; in [5], 1.91%; in assay [6] it was 1.37%. Also, the inhibition in assay [7] is 1.05%; in [8] it was 2.14%; in assay [9], 2.96%; in assay [10], 1.79%; in assay [11], 1.78%; in assay [12] it was 2.12%. Also, the inhibition in assay [13] was determined as 2.64%; in [14], 3.26%; in [15], 3.58%; in assay [16] it was 1.21%; in assay [17] it was 2.65%; in assay [18], 3.57%. The inhibition in assay [19] stood at 6.36%; in assay [20], 2.92%.

Regarding `O=C(O[C@H]1CN[C@H](C#Cc2cc3ncnc(Nc4ccc5c(cnn5Cc5ccccc5)c4)c3s2)C1)N1CCOCC1`, the inhibition in assay [1] is 1.11%; in [2] it was -1.84%; in assay [3] it was -0.97%; in assay [4] it was -0.32%; in [5], -1.1%; in assay [6], -0.16%. Moreover, the inhibition in assay [7] is -0.06%; in [8] it was 2.57%; in assay [9] it was 1.38%; in [10] it was 1.01%; in [11], 1.12%; in [12] it was 0.01%. Also, the inhibition is 1.45% in [13]; -0.48% in assay [14]; -0.54% in assay [15]; -0.72% in [16]; 0.09% in assay [17]; -0.58% in assay [18]. For the same compound, the inhibition in assay [19] was -0.71%; in assay [20], -2.14%.

Usually inhibition stands for the change of the read-out against control, counted positive when it falls.
